Measured values from PubChem BioAssay (EPA / NIEHS).
Results filed as inconclusive are left out. The source made the active and inactive calls. The calls were made as follows, unless noted: active = hit-call score of the fitted dose curve at least 0.9, where 1 is the maximum; inactive = score below 0.9.

Key:
[1] = ATG_NFI_CIS: Attagene CIS-FACTORIAL HepG2 Assay for human Nuclear Factor I (NFI) (AID 2282989); conditions: HepG2 cis-regulatory reporter, NFI response element transcription; actives raise or lower the signal
Outline: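 Transfected HepG2 liver cells, exposed 24 h, supplied total RNA for oligo(dT) reverse transcription and reporter-specific PCR. Labelled, HpaI-cut fragments were sized by capillary electrophoresis; DMSO set the baseline for bidirectional fitting.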

[2] = target: Myc proto-oncogene protein (Homo sapiens) (UniProt P01106); assay: ATG_Myc_CIS: Attagene CIS-FACTORIAL HepG2 Assay for human Myelocytomatosis (Myc) Proto-Oncogene Transcription Factor (AID 2282990); conditions: HepG2, Attagene cis-reporter transcription factor activity; actives raise or lower the signal
Outline: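 Fluorescence intensity of reporter-specific cDNA fragments, separated by capillary electrophoresis, gives the signal. Transfected HepG2 cells carrying cis-promoter reporter constructs are incubated with compound for 24 h; DMSO serves as baseline.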

[3] = ATG_NF_kB_CIS: Attagene CIS-FACTORIAL HepG2 Assay for human Nuclear Factor Kappa B (NF-kB) (AID 2282991); conditions: HepG2 Attagene cis-factorial NF-kB reporter mRNA; actives raise or lower the signal
Outline: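 Fluorescence of labelled RT-PCR products separated by capillary electrophoresis gives reporter mRNA levels from transfected HepG2 cells exposed 24 h; values are fitted in both directions relative to DMSO.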

[4] = ATG_NRF2_ARE_CIS: Attagene CIS-FACTORIAL HepG2 Assay for human Nuclear Factor Erythroid 2 Related Factor 2 (NFR2) response to Antioxidant Response Elements (ARE) (AID 2282992); conditions: HepG2 Attagene ARE/NRF2 reporter, transcription factor activity; actives raise or lower the signal
Outline: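 HepG2 cells transiently transfected with multiplexed cis-element reporter constructs, 24 h after chemical dosing; reporter mRNA quantified by RT-PCR, fluorescent primer extension, HpaI digestion and capillary electrophoresis. Bidirectional fit relative to DMSO.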

[5] = ATG_Oct_MLP_CIS: Attagene CIS-FACTORIAL HepG2 Assay for human Octamer-Binding Transcription Factor (Oct) (AID 2282993); conditions: HepG2 Attagene cis-factorial Oct reporter, mRNA; actives raise or lower the signal
Outline: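 Using HepG2 cells bearing transfected cis-reporter constructs, mRNA induction was read after 24 h by fluorescent RT-PCR and capillary electrophoresis, with DMSO defining baseline for gain- or loss-of-signal fits.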

[6] = target: Cellular tumor antigen p53 (Homo sapiens) (UniProt P04637); assay: ATG_p53_CIS: Attagene CIS-FACTORIAL HepG2 Assay for human p53 Transcription Factor (AID 2282994); conditions: HepG2 p53 cis-element reporter, Attagene mRNA; actives raise or lower the signal
Outline: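 HepG2 cells transiently transfected with cis-regulated multiple reporter transcription units, dosed 24 h. Reporter mRNA measured by RT-PCR, 6-FAM primer extension, HpaI digestion and capillary electrophoresis; bidirectional fit relative to DMSO.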

[7] = BSK_3C_TissueFactor: BioMAP Diversity Plus: 3C Assay for Tissue Factor Biomarker Activity (AID 2282997); conditions: BioMAP 3C HUVEC, tissue factor biomarker readout; actives raise or lower the signal
Outline: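 Human vascular primary cells (umbilical vein endothelium) received test chemical; Tissue Factor was determined by ELISA at 24 h, and both gain and loss of signal versus DMSO were fitted.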

[8] = BSK_3C_uPAR: BioMAP Diversity Plus: 3C Assay for Urokinase-type plasminogen activator receptor (uPAR) Biomarker Activity (AID 2282998); conditions: BioMAP 3C HUVEC, uPAR biomarker ELISA; actives raise or lower the signal
Outline: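 In this endothelial cell-based assay, human umbilical vein primary cells were treated with chemicals and harvested at 24 h. uPAR was quantified using ELISA, with gains or losses fitted relative to DMSO controls.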

[9] = BSK_3C_VCAM1: BioMAP Diversity Plus: 3C Assay for Vascular cell adhesion molecule 1 (VCAM1) Biomarker Activity (AID 2282999); conditions: BioMAP 3C HUVEC, VCAM1 ELISA, cytokine-stimulated; actives raise or lower the signal
Outline: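 Human umbilical vein endothelial cells (3C system), biomarker read by ELISA 24 h after dosing; bidirectional fit against DMSO baseline. Cytotoxicity tracked by SRB total-protein staining in parallel cultures at biomarker time.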

[10] = BSK_4H_Eotaxin3: BioMAP Diversity Plus: 4H Assay for Eotaxin 3 Biomarker Activity (AID 2283000); conditions: primary human endothelial cells (HUVEC); actives raise or lower the signal
Outline: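 Readout is Eotaxin-3 (CCL26) level by ELISA in primary human umbilical vein endothelial cells harvested 24 h after chemical exposure; activity fitted in both directions against DMSO control.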

[11] = target: human Peroxisome Proliferator-activated Receptor alpha (PPARa), PPARA (gene 5465) (UniProt Q07869); assay: ATG_PPARa_TRANS: Attagene TRANS-FACTORIAL HepG2 Assay for human Peroxisome Proliferator-activated Receptor alpha (PPARa) (AID 2283001; active = hit-call score of the fitted dose curve at least 0.9, where 1 is the maximum)
Outline: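 Measures transcriptional activity of an exogenous chimeric PPARa-Gal4 protein in transiently transfected HepG2 cells after 24 h dosing. Reporter mRNA quantified via RT-PCR and capillary electrophoresis; DMSO served as negative control.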

[12] = target: human Peroxisome Proliferator-activated Receptor delta (PPARd), PPARD (gene 5467) (UniProt Q03181); assay: ATG_PPARd_TRANS: Attagene TRANS-FACTORIAL HepG2 Assay for human Peroxisome Proliferator-activated Receptor delta (PPARd) (AID 2283002; active = hit-call score of the fitted dose curve at least 0.9, where 1 is the maximum)
Outline: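 Fluorescence from capillary electrophoresis of labelled RT-PCR reporter fragments gives the signal; DMSO sets baseline. Cells: HepG2 transiently carrying GAL4-UAS reporter units plus chimeric nuclear receptor-Gal4 proteins, exposed to chemicals for 24 h.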

[13] = read-out: Intercellular Adhesion Molecule 1 (ICAM1), ICAM1 (gene 3383); assay: BSK_3C_ICAM1: BioMAP Diversity Plus: 3C Assay for Intercellular Adhesion Molecule 1 (ICAM1) Biomarker Activity (AID 2283003); conditions: primary human endothelial cells (HUVEC); actives raise or lower the signal
Outline: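 Human vascular endothelial primary cells, 3C conditions, 24 h treatment. ICAM-1 by ELISA.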

[14] = BSK_3C_Proliferation: Cell Proliferation Assessment in the BioMAP Diversity Plus: 3C Assay (AID 2283006); conditions: primary human endothelial cells (HUVEC);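 as to AC50: potency may reflect either rise or fall in cell number versus DMSO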
Outline: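 Proliferation of human vascular endothelial primary cells after 48 h dosing, quantified as SRB-stained protein at 560 nm relative to DMSO.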

[15] = target: Nuclear receptor subfamily 1 group I member 2 (Homo sapiens) (UniProt O75469); assay: ATG_PXR_TRANS: Attagene TRANS-FACTORIAL HepG2 Assay for human Pregnane X Receptor (PXR) (AID 2283008; active = hit-call score of the fitted dose curve at least 0.9, where 1 is the maximum)
Outline: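 HepG2 cells transiently transfected with GAL4-UAS reporter units and PXR-Gal4 chimera, exposed 24 h. Reporter mRNA quantified by RT-PCR, fluorescent labelling, HpaI digestion and capillary electrophoresis; gain of signal vs DMSO.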

[16] = target: human RAR-related Orphan Receptor beta (RORb), RORB (gene 6096) (UniProt Q92753); assay: ATG_RORb_TRANS: Attagene TRANS-FACTORIAL HepG2 Assay for human RAR-related Orphan Receptor beta (RORb) (AID 2283010; active = hit-call score of the fitted dose curve at least 0.9, where 1 is the maximum)
Outline: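 In this TRANS-format test, human HepG2 cells express chimeric NR-Gal4 fusion proteins driving GAL4-UAS reporters. After 24 h dosing, reporter transcripts are measured by fluorescent RT-PCR/capillary electrophoresis, with DMSO as negative control.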

[17] = target: Retinoic acid receptor alpha (Homo sapiens) (UniProt P10276); assay: ATG_RARa_TRANS: Attagene TRANS-FACTORIAL HepG2 Assay for human Retinoic Acid Receptor alpha (RARa) (AID 2283005; active = hit-call score of the fitted dose curve at least 0.9, where 1 is the maximum)
Outline: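 HepG2 transiently transfected with multiplex GAL4-UAS reporter units including a human RARa–GAL4 chimera; 24 h compound exposure. Reporter mRNA quantified by RT-PCR, 6-FAM labeling and capillary electrophoresis; gain of signal versus DMSO.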

[18] = target: Peroxisome proliferator-activated receptor gamma (Homo sapiens) (UniProt P37231); assay: ATG_PPARg_TRANS: Attagene TRANS-FACTORIAL HepG2 Assay for human Peroxisome Proliferator-activated Receptor-gamma (PPARg) (AID 2283007; active = hit-call score of the fitted dose curve at least 0.9, where 1 is the maximum)
Outline: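 Twenty-four hours after chemical dosing of transiently transfected HepG2 cells, isolated RNA was converted to cDNA, reporter sequences amplified and 6-FAM-labelled, then HpaI-digested and analysed by capillary electrophoresis. Signal increase against DMSO was fitted.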

[19] = target: human Retinoic Acid Receptor gamma (RARg), RARG (gene 5916) (UniProt P13631); assay: ATG_RARg_TRANS: Attagene TRANS-FACTORIAL HepG2 Assay for human Retinoic Acid Receptor gamma (RARg) (AID 2283009; active = hit-call score of the fitted dose curve at least 0.9, where 1 is the maximum)
Outline: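 HepG2, RARg-GAL4 TRANS system, 24 h exposure; reporter mRNA by RT-PCR + CE fluorescence; increase over DMSO.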

Measured: AC50

Sequence of Cellular tumor antigen p53 (Homo sapiens) (P04637 whole entry, looked up): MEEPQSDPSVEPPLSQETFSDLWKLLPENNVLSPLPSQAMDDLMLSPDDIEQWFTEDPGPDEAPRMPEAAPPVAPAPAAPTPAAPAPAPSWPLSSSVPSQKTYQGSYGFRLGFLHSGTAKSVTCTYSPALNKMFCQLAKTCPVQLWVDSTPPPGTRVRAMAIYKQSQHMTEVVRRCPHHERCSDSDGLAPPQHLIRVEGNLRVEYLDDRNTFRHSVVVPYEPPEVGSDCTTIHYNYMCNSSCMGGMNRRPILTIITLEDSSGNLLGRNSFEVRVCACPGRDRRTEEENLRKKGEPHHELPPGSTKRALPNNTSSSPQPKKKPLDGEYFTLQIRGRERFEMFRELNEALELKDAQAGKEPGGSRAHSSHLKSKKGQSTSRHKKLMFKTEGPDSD
Sequence of Peroxisome proliferator-activated receptor gamma (Homo sapiens) (P37231 whole entry, looked up): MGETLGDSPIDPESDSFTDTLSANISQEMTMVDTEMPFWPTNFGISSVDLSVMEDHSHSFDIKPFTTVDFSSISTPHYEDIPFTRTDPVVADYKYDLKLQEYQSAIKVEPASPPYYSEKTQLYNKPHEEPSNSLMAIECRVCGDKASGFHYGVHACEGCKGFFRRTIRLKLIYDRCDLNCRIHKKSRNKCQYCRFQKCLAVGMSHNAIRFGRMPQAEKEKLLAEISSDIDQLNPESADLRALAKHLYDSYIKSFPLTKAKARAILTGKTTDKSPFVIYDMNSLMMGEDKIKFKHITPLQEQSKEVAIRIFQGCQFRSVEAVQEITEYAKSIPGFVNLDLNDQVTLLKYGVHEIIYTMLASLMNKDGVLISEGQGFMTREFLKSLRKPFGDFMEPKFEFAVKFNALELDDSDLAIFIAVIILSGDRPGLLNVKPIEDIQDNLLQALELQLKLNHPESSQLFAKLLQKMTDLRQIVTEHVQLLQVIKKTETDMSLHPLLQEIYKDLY
Sequence of human Peroxisome Proliferator-activated Receptor delta (PPARd), PPARD (gene 5467) (Q03181 whole entry, looked up, the tested form may be a part): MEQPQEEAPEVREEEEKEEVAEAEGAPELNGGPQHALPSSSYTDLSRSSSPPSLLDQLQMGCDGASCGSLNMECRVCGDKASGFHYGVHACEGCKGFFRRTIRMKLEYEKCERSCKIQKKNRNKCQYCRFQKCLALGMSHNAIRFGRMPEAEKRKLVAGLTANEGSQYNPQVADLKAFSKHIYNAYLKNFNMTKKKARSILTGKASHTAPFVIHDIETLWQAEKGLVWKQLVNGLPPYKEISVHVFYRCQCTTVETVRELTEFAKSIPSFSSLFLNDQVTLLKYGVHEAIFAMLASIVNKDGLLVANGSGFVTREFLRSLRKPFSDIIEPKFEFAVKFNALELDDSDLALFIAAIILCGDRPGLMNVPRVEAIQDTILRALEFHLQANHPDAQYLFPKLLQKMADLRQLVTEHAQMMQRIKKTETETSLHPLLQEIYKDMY
Sequence of Myc proto-oncogene protein (Homo sapiens) (P01106 whole entry, looked up, the tested form may be a part): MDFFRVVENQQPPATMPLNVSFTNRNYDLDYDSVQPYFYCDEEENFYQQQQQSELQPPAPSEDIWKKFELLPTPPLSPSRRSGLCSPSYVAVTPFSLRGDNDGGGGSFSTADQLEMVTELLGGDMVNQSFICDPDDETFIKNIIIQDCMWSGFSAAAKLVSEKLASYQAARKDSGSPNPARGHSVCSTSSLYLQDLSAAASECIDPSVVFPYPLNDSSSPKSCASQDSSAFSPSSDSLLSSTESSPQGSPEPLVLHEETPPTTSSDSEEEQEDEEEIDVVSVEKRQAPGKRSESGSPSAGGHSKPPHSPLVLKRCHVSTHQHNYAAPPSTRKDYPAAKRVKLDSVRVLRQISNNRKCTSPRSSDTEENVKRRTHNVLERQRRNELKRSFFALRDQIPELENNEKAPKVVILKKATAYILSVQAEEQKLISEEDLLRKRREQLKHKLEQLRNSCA
Sequence of human Peroxisome Proliferator-activated Receptor alpha (PPARa), PPARA (gene 5465) (Q07869 whole entry, looked up, the tested form may be a part): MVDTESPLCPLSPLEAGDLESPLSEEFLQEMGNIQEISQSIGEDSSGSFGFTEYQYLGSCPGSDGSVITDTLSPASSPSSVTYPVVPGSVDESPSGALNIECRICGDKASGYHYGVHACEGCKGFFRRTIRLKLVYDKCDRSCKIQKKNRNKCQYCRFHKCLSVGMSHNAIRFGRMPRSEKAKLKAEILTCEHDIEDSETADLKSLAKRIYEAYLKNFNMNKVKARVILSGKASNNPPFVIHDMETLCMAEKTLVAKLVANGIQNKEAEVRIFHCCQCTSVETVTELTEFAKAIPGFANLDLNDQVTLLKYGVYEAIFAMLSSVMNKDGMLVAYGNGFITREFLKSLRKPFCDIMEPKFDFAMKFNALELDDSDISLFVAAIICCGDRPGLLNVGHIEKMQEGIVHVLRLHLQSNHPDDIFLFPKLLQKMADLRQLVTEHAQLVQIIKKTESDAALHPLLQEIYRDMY
Sequence of human Retinoic Acid Receptor gamma (RARg), RARG (gene 5916) (P13631 whole entry, looked up, the tested form may be a part): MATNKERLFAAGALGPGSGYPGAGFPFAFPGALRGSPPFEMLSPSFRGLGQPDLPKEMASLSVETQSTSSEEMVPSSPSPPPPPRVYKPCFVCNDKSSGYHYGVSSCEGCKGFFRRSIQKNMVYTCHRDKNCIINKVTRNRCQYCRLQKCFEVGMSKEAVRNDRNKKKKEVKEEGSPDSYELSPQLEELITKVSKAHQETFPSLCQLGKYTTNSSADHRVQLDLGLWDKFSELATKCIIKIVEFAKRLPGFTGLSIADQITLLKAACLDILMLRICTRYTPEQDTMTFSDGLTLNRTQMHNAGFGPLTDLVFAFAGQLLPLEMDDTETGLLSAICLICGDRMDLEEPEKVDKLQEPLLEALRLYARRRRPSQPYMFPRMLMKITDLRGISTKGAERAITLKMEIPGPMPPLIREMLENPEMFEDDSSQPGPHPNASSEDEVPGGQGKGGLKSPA
Sequence of Nuclear receptor subfamily 1 group I member 2 (Homo sapiens) (O75469 whole entry, looked up, the tested form may be a part): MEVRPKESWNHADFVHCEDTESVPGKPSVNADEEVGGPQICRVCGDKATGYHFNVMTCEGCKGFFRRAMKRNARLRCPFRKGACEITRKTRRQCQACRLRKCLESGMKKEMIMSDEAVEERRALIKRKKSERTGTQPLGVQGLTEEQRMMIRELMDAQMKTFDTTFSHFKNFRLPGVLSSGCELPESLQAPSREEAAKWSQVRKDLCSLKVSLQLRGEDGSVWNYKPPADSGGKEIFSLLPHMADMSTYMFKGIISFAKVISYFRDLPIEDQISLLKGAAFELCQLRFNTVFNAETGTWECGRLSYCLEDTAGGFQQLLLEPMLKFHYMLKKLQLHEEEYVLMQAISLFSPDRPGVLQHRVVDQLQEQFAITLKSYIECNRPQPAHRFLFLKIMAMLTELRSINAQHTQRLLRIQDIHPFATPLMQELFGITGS
Sequence of human RAR-related Orphan Receptor beta (RORb), RORB (gene 6096) (Q92753 whole entry, looked up, the tested form may be a part): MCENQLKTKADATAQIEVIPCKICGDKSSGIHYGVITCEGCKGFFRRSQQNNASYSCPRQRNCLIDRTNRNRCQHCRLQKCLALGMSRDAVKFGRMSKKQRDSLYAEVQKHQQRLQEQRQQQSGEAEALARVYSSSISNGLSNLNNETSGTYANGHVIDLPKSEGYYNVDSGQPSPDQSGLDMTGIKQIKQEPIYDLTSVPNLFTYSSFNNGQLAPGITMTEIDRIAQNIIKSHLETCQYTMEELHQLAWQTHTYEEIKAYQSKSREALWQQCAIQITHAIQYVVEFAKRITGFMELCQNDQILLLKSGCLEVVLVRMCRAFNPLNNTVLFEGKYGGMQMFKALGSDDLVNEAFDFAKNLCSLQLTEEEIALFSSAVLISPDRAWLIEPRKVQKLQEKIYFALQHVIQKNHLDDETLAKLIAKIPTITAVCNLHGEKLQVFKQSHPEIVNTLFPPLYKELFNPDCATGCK
Sequence of Retinoic acid receptor alpha (Homo sapiens) (P10276 whole entry, looked up, the tested form may be a part): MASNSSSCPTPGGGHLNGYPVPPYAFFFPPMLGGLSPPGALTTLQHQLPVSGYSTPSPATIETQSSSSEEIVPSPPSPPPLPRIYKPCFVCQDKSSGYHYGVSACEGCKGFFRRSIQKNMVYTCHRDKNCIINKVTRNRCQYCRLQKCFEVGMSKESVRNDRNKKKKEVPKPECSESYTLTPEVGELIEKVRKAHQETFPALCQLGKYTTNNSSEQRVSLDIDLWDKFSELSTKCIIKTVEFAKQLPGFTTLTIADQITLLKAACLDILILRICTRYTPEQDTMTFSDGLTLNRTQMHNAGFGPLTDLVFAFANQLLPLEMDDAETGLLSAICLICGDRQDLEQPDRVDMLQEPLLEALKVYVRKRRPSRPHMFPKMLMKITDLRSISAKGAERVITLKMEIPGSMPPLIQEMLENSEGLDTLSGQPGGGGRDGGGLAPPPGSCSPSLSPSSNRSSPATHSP

c1ccc(NNc2ccccc2)cc1
active: [4] 27.8 µM
inactive: [1] | [2] | [3] | [5] | [6] | [7] | [8] | [9] | [10] | [11] | [12] | [13] | [14] | [15] | [16]

Nc1ccc(Oc2ccc(N)cc2)cc1
inactive: [1] | [2] | [3] | [4] | [5] | [6] | [7] | [8] | [9] | [10] | [11] | [13] | [17] | [14] | [18] | [19]

COP(=S)(OC)SCN1C(=O)c2ccccc2C1=O
inactive: [1] | [2] | [3] | [4] | [5] | [6] | [8] | [9] | [10] | [11] | [12] | [13] | [18] | [15]
active: [7] 7.76 µM | [14] 28.4 µM

Cc1cc(N=Nc2ccccc2C)ccc1N
active: [4] 7.21 µM | [5] 20.4 µM | [8] 10.4 µM | [10] 14.2 µM | [14] 13 µM | [18] 18.3 µM | [15] 20.7 µM
inactive: [1] | [2] | [3] | [6] | [7] | [9] | [11] | [12] | [13] | [19]

O=[N+]([O-])c1ccc(Oc2ccc(Cl)cc2Cl)cc1
inactive: [1] | [2] | [3] | [4] | [5] | [6] | [7] | [9] | [11] | [12] | [13]
active: [8] 9.38 µM | [10] 33.6 µM | [14] 32.4 µM | [18] 14.3 µM | [15] 9.58 µM

Cc1ccc(N)c(N)c1
active: [4] 8.84 µM | [5] 42.3 µM | [9] 5.57 µM | [14] 2.11 µM
inactive: [1] | [2] | [3] | [6] | [7] | [8] | [10] | [11] | [13] | [15] | [19] | [16]

ClC1=C(Cl)C2(Cl)C3C(Cl)C=CC3C1(Cl)C2(Cl)Cl (stereo not drawn)
inactive: [4] | [12] | [18] | [15] | [19]
active: [1] 186 µM | [2] 100 µM | [3] 100 µM | [5] 149 µM | [6] 100 µM | [7] 26.9 µM | [8] 29.3 µM | [9] 30.8 µM | [10] 29.9 µM | [13] 30.2 µM | [14] 7.84 µM
